Our source for the inhibition values is ChEMBL document CHEMBL1961873, “Compounds: GSK PKIS; Assays: Nanosyn kinase panel” (2012).

Assay [1] addresses Mitogen-activated protein kinase 3 (Homo sapiens) (UniProt P27361). The following applies: at 1 µM.
Assay [2] has as its target SRSF protein kinase 3 (Homo sapiens) (UniProt Q9UPE1). The following applies: at 0.1 µM.
The target is the same in assay [3]. Particulars: at 1 µM.
Assay [4] addresses Mitogen-activated protein kinase 14 (Homo sapiens) (UniProt Q16539). The following applies: at 0.1 µM.
The target is the same in assay [5]. Particulars: at 1 µM.
For assay [6], the target named is Mitogen-activated protein kinase 11 (Homo sapiens) (UniProt Q15759). The following applies: at 0.1 µM.
Sequence of Mitogen-activated protein kinase 11 (Homo sapiens) (Q15759 whole entry): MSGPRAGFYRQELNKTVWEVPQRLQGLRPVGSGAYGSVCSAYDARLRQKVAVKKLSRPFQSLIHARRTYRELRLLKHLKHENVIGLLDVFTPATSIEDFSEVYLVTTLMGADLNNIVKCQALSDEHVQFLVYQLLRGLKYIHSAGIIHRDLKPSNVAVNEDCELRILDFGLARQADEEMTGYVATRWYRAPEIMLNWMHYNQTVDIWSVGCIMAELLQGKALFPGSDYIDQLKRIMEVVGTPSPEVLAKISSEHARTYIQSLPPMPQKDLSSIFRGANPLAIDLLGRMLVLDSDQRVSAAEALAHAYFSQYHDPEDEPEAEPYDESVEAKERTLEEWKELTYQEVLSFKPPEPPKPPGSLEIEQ
For assay [7] the target is unchanged. The following applies: at 1 µM.
The target in assay [8] is T1, Mitogen-activated protein kinase 13 (Homo sapiens) (UniProt O15264).
T1 sequence (whole entry): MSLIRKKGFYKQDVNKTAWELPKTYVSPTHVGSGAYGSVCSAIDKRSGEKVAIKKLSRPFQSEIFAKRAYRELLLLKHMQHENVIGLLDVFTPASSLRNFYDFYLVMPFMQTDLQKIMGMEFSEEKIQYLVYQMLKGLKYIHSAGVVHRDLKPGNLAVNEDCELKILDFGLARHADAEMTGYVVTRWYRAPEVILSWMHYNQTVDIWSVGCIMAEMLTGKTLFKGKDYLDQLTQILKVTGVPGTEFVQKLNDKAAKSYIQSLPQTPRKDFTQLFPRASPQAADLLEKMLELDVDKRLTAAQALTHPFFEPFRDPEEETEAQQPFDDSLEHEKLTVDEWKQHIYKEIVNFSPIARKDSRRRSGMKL
Particulars: at 0.1 µM.

The target in assay [9] is T1, Mitogen-activated protein kinase 13 (Homo sapiens). Particulars: at 1 µM.
Assay [10] concerns the target T2, Mitogen-activated protein kinase 12 (Homo sapiens) (UniProt P53778).
T2 sequence (whole entry): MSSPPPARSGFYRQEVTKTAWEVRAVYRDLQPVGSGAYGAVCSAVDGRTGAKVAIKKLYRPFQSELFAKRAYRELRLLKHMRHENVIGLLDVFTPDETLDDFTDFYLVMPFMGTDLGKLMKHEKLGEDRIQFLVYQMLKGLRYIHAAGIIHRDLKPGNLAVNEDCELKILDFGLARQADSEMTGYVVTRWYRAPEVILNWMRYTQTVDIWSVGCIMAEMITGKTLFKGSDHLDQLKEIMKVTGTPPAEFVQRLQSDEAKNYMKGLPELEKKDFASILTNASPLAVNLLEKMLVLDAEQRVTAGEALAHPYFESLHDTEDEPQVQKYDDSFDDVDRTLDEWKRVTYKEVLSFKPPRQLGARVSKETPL
Particulars: at 0.1 µM.

Assay [11] has as its target T2, Mitogen-activated protein kinase 12 (Homo sapiens). Particulars: at 1 µM.
Assay [12] concerns the target SRSF protein kinase 1 (Homo sapiens) (UniProt Q96SB4). Particulars: at 0.1 µM.
Assay [13] has the same target. The following applies: at 1 µM.
Assay [14] has as its target Phosphatidylinositol 4,5-bisphosphate 3-kinase catalytic subunit alpha isoform (Homo sapiens) (UniProt P42336). Particulars: at 0.1 µM.
The target is the same in assay [15]. The following applies: at 1 µM.
Assay [16] addresses T3, Phosphatidylinositol 4,5-bisphosphate 3-kinase catalytic subunit delta isoform (Homo sapiens) (UniProt O00329).
T3 sequence (whole entry): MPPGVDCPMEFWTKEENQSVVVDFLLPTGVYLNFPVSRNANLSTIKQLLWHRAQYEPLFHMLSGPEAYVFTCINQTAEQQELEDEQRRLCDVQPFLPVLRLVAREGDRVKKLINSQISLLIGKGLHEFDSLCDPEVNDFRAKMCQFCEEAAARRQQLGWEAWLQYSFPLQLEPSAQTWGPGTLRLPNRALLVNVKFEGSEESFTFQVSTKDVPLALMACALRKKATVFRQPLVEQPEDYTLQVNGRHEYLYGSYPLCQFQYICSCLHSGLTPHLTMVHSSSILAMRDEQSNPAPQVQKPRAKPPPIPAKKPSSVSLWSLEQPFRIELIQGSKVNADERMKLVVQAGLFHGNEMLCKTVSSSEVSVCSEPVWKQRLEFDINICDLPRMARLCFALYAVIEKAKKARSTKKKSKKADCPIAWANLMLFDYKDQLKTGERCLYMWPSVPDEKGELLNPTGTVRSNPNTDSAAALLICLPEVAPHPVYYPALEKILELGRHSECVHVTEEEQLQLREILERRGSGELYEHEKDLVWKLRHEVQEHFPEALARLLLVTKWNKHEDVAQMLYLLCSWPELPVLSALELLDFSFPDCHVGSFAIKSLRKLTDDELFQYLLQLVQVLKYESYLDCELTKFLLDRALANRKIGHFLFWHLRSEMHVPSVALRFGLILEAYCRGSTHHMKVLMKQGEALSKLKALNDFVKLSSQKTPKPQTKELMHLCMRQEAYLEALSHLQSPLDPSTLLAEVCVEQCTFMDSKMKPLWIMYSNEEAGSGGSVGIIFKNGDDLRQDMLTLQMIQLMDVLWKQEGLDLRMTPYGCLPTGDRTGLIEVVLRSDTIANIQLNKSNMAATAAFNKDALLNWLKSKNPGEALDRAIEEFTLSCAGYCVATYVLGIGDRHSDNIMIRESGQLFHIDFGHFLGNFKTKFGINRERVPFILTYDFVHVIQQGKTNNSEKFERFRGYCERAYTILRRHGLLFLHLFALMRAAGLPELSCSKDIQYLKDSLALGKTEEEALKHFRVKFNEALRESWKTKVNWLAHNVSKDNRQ
Particulars: at 0.1 µM.

For assay [17], the target named is T3, Phosphatidylinositol 4,5-bisphosphate 3-kinase catalytic subunit delta isoform (Homo sapiens). The following applies: at 1 µM.
Assay [18] addresses Phosphatidylinositol 4-kinase beta (Homo sapiens) (UniProt Q9UBF8). The following applies: at 0.1 µM.
Assay [19] has the same target. The following applies: at 1 µM.
Assay [20] has as its target Sphingosine kinase 1 (Homo sapiens) (UniProt Q9NYA1). The following applies: at 0.1 µM.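 Also: mean percent inhibition of SPHK1 activity, measured within the GSK PKIS screening panel.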

Sequence of Sphingosine kinase 1 (Homo sapiens) (Q9NYA1 whole entry): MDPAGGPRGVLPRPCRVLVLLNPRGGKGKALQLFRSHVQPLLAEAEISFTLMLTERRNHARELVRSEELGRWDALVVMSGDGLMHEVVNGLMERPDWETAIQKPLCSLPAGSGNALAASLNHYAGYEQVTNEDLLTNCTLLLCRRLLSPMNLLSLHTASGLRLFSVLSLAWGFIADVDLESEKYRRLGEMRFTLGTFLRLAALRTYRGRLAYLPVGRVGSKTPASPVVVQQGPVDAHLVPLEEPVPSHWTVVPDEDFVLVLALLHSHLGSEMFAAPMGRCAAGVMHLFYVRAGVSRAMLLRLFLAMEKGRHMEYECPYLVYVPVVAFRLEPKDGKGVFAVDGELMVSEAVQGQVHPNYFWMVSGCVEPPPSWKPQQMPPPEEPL
Sequence of Mitogen-activated protein kinase 14 (Homo sapiens) (Q16539 whole entry): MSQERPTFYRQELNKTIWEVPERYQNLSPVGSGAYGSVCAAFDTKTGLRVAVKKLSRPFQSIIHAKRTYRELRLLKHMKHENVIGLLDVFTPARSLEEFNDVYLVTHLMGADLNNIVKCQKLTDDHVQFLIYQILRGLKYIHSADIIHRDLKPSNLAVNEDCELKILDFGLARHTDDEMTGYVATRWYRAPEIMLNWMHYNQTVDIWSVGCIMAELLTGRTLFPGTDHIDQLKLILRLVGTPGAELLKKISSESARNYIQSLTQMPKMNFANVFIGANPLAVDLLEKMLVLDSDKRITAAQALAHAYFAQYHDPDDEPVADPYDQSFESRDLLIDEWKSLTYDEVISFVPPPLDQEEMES
Sequence of SRSF protein kinase 3 (Homo sapiens) (Q9UPE1 whole entry): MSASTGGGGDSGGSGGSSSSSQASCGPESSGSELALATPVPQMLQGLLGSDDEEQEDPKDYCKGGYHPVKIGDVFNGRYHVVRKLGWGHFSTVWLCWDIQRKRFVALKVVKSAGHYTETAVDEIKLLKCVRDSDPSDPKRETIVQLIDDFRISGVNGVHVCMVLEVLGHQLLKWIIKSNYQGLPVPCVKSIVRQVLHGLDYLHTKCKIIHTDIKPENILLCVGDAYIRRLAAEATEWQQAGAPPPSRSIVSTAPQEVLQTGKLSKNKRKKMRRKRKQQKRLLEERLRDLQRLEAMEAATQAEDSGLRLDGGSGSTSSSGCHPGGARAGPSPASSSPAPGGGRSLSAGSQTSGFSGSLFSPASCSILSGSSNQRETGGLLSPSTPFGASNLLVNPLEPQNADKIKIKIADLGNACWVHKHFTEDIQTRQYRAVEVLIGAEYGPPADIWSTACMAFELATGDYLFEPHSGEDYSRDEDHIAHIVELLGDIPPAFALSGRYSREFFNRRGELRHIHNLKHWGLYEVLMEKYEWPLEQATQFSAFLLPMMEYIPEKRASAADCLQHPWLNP
Sequence of Mitogen-activated protein kinase 3 (Homo sapiens) (P27361 whole entry): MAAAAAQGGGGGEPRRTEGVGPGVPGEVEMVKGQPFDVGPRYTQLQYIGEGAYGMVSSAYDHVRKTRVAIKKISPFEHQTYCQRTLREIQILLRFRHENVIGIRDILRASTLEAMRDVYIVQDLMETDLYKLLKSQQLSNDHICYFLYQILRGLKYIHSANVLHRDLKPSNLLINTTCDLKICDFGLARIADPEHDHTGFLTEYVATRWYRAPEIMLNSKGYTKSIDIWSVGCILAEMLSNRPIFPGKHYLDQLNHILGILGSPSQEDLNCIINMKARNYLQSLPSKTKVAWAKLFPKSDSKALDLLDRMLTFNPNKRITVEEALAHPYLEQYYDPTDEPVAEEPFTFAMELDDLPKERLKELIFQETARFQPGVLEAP
Sequence of SRSF protein kinase 1 (Homo sapiens) (Q96SB4 whole entry): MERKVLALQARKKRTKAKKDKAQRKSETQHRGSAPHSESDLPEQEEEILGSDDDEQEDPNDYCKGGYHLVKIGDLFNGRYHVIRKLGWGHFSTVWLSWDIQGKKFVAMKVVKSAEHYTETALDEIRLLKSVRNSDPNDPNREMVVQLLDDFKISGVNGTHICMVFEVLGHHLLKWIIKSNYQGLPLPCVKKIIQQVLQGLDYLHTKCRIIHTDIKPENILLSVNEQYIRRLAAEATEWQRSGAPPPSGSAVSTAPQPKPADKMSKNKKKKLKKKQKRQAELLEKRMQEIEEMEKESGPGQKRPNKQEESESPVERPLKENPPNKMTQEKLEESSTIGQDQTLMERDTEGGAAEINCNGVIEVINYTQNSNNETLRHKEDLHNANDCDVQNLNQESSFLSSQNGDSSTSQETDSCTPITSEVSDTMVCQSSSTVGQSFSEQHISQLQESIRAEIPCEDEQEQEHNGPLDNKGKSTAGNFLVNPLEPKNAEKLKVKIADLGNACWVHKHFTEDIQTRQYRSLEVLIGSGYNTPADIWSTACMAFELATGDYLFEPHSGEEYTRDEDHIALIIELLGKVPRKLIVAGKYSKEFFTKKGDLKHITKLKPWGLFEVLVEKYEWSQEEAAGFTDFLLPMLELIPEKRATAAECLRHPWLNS
Sequence of Phosphatidylinositol 4-kinase beta (Homo sapiens) (Q9UBF8 2-816 limits assumed): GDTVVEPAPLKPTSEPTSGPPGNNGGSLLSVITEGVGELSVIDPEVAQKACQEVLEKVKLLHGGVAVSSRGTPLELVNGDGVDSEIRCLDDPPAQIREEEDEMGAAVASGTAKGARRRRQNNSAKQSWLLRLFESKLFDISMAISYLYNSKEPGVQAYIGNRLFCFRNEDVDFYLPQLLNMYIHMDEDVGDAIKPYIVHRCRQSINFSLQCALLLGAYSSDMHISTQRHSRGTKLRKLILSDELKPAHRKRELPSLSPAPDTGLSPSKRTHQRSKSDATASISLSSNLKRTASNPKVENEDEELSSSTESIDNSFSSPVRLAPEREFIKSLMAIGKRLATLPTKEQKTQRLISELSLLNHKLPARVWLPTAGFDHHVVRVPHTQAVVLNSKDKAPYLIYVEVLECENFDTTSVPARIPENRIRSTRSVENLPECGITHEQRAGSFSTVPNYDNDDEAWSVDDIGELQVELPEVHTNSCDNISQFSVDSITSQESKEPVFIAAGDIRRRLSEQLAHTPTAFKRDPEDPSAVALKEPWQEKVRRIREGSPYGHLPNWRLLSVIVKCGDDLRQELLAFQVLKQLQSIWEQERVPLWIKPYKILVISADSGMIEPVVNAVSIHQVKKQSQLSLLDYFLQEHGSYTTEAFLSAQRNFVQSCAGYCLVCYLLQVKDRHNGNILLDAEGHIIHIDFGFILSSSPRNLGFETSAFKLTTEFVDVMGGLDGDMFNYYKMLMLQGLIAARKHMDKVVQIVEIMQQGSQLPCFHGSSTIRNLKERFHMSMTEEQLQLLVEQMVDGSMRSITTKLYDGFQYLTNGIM
Sequence of Phosphatidylinositol 4,5-bisphosphate 3-kinase catalytic subunit alpha isoform (Homo sapiens) (P42336 whole entry, canonical isoform): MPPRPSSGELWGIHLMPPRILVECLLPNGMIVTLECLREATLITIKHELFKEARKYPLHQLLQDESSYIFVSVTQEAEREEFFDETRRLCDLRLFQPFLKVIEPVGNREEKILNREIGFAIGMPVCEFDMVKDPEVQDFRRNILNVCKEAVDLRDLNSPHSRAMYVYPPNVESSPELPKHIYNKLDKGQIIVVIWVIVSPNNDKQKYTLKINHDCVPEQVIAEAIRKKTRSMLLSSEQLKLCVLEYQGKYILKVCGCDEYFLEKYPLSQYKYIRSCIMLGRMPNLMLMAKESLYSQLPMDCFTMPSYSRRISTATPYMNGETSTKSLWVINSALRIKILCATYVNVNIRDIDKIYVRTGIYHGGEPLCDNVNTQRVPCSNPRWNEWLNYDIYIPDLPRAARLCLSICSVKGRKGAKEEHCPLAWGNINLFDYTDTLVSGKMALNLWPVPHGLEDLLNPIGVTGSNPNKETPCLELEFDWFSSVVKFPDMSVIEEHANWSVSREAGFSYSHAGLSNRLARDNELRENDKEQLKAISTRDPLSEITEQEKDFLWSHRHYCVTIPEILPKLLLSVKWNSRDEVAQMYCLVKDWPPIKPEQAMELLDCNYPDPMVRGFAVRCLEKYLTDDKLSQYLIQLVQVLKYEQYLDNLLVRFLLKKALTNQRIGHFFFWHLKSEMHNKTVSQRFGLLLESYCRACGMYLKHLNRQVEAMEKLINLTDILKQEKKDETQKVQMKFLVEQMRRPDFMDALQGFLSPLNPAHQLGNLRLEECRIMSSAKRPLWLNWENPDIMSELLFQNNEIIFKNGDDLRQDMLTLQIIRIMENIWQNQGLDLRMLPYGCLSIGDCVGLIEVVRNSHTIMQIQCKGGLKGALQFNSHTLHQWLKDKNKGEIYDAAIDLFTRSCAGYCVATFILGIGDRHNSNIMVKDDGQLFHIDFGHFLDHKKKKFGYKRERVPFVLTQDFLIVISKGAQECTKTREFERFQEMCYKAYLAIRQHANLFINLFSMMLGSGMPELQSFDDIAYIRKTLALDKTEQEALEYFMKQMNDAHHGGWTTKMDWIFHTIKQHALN

A word on the inhibition: it is the drop in the measured response relative to a control, in per cent. As to `CS(=O)(=O)Nc1cccc(-c2ccc3c(NC(=O)C4CC4)n[nH]c3c2)c1`, the inhibition in assay [1] was 1.38%; in [2], -2.12%; in [3] it was -0.78%; in assay [4] it was -1.33%; in [5], 6.14%; in assay [6], 2.35%. The inhibition in [7] was 10.1%; in assay [8] it was -1.65%; in [9] it was 1.02%; in assay [10], 1.49%; in assay [11], 0.75%; in assay [12], -2.53%. The inhibition in assay [13] is -4.93%; in assay [14], -0.25%; in [15] it was -0.59%; in assay [16] it was 1.13%; in assay [17] it was 4.97%; in assay [18], -1.63%. Further, the inhibition is 4.39% in assay [19] and 0.08% in assay [20].

Consider `Oc1cccc(-c2nc(-c3ccccc3)[nH]c2-c2ccncc2)c1`, for which the inhibition in assay [1] worked out at 5.5%; in assay [2] it was 1.08%; in [3] it was 12.3%; in assay [4], 34.9%; in [5], 71.1%; in assay [6] it was 10.7%. Moreover, the inhibition in assay [7] is 47.7%; in assay [8] it was 1.41%; in assay [9] it was 3.86%; in assay [10], -0.21%; in [11], 1.56%; in assay [12], -1.52%. In addition, the inhibition in assay [13] is 0.98%; in assay [14], 2.99%; in assay [15] it was 2.95%; in assay [16], 2.01%; in assay [17] it was 1.67%; in assay [18], -5.44%. Besides, the inhibition in assay [19] is -3.49%; in [20], 1.87%.

In the case of `Nc1nccc(-c2c(-c3ccc(F)cc3)ncn2CCCN2CCOCC2)n1`, the inhibition was 5.63% in assay [1]; -3.36% in assay [2]; -1.79% in assay [3]; 21.2% in assay [4]; 64.9% in assay [5]; 6.8% in [6]. Moreover, the inhibition was 20.2% in assay [7]; 2.28% in assay [8]; 5.09% in assay [9]; 1.09% in [10]; 3.58% in assay [11]; -1.35% in assay [12]. Also, the inhibition in assay [13] was -2.36%; in assay [14] it was 3.59%; in assay [15], 3.13%; in [16], 0.42%; in assay [17] it was 3.48%; in assay [18], -8.25%. In addition, the values for the inhibition in assay [19] and in assay [20] were -2.19% and 2.43%, respectively.

As for `COc1cc2ncnc(Nc3ccc4c(cnn4Cc4ccccc4)c3)c2cc1OC`, the inhibition in [1] was 3.12%; in [2] it was -1.9%; in [3] it was -0.51%; in [4], 4.33%; in assay [5], 3.94%; in assay [6], 1.39%. Besides, the inhibition was 1.39% in assay [7]; 3.21% in assay [8]; 2.74% in [9]; 2.87% in [10]; 3.71% in assay [11]; -4.03% in assay [12]. The inhibition in assay [13] was -2.33%; in assay [14], 1.81%; in assay [15], 2.38%; in [16], 0.53%; in assay [17] it was 1.87%; in [18], 1.81%. The inhibition worked out at 4.03% in assay [19] and 0.61% in assay [20].

As to `C[C@@H](Oc1cc(-n2cnc3ccc(OC[C@@H](O)CO)cc32)sc1C(N)=O)c1ccccc1Cl`, the inhibition in assay [1] is -2.21%; in [2] it was -1.72%; in [3], 0.27%; in assay [4] it was 2.66%; in [5], 3.54%; in [6] it was -1.66%. In addition, the inhibition in assay [7] was 1.86%; in assay [8], -3.13%; in assay [9], -2.7%; in [10], -0.19%; in [11] it was -1.21%; in assay [12] it was -0.36%. Also, the inhibition in assay [13] is -1.3%; in [14], -0.06%; in [15] it was 13.4%; in assay [16], 1.99%; in assay [17], 34.9%; in assay [18] it was 3.09%. Moreover, the results for the inhibition in [19] and in assay [20] were -1.09% and -2.33%, respectively.

With `CN(C)C(=O)O[C@@H]1CN[C@@H](C#Cc2cc3ncnc(Nc4ccc(OCc5cccc(F)c5)c(Cl)c4)c3s2)C1`, the inhibition is 1.36% in [1]; -1.41% in assay [2]; -1.97% in assay [3]; 5.64% in [4]; 2.87% in assay [5]; 3.3% in assay [6]. Besides, the inhibition is 6.17% in [7]; 1.12% in assay [8]; 1.11% in [9]; 0.57% in assay [10]; 1.28% in assay [11]; -1.65% in assay [12]. The inhibition in assay [13] was -5.46%; in assay [14] it was 0.17%; in [15] it was 29%; in [16], 3.66%; in [17], 20.8%; in assay [18], -2.99%. Also, the inhibition in [19] was -0.33%; in [20], 0.88%.

On to `CS(=O)(=O)CCNCc1nc(-c2ccc3ncnc(Nc4ccc(OCc5cccc(C(F)(F)F)c5)cc4)c3c2)cs1`, for which the inhibition in assay [1] is 1.69%; in assay [2] it was 0.88%; in assay [3] it was -1.85%; in assay [4], 4.2%; in [5] it was 3.19%; in assay [6] it was 2.78%. Also, the inhibition in assay [7] is 1.51%; in assay [8], 1.27%; in [9] it was 2.16%; in assay [10] it was 0.83%; in [11], 2.12%; in assay [12] it was -2.46%. Moreover, the inhibition was -3.03% in [13]; 1.85% in assay [14]; -0.47% in assay [15]; 0.76% in assay [16]; 3.63% in assay [17]; -0.59% in assay [18]. Moreover, the inhibition in assay [19] is 0.33%; in assay [20], -1.19%.
